{"source": "PubChem BioAssay (NCATS)", "note": "Records with an inconclusive call do not appear. Activity calls are given as the source filed them.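 Rule for the calls: active = dose-dependent loss of cell ATP signal giving a full or clear fitted curve, ranked by lower potency value; inconclusive = weak partial curve or response only at the top dose; inactive = no loss of viability signal.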 Potency is the fitted concentration of half-maximal effect."}
{"assay": "Cell Viability - Jurkat (AID 426);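 note: cells exposed to compound for 40 hours at 37 °C before ATP read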", "settings": "qHTS", "text": "NIH Chemical Genomics Center [NCGC]\nNIH Molecular Libraries Screening Centers Network [MLSCN]\nNational Institutes of Environmental Health Sciences [NIEHS]\nNational Toxicology Program [NTP]\nWe have developed a 1536-well cell-based assay for quantitative high throughput screening (qHTS) against a number of cell lines to determine in vitro cytotoxicity of small molecules. This particular assay uses the Jurkat cell line (Clone E6-1) which is derived from the human T cell leukemia.\nNCGC Assay Protocol Summary:\nThe CellTiter-Glo luminescent cell viability assay (Promega) is a homogeneous method to measure the number of viable cells in culture. The end point readout of this assay is based on quantitation of intracellular ATP, an indicator of metabolic activity, using the luciferase reaction. Luciferase catalyzes the oxidation of beetle Luciferin to oxyluciferin and light in the presence of ATP. The luminescent signal is proportional to amount of ATP present.\nUsing the CellTiter-Glo luminescent cell viability assay, the amount of cellular ATP was measured in the Jurkat cell line with complete culture medium following compound treatment for 40 hours. The assay was performed in opaque white Kalypsys 1536-well plates. In the screen, tamoxifen and doxorubicin were used as positive controls. Library compounds were measured for their ability to cause acute toxicity in the cell line, as reflected by a decrease in intracellular ATP levels, in a concentration-dependent manner. […] AC50 values were determined from concentration-response data modeled with the standard Hill equation.\nqHTS protocol for CellTiter Glo Jurkat cellular assay\n[Step] [Parameter] [Value] [Description]\n1. Reagent; 5 uL; 5000 Jurkat cells/well\n3. Controls; 23 nL; Tamoxifen 0.34 uM to 100 uM & Doxorubicin 0.02 nM to 100 uM\n4. Time; 40 hr; 37 °C incubation\n5. Reagent; 5 uL; CellTiter Glo reagent\n6. Time; 20 min; Room Temperature\n7. Detection; Luminescence; Viewlux plate reader\nKeywords: cell viability, cytotoxicity, Jurkat cell line, luminescence, NTPHTS, NTPHTS_NCGC, NIEHS, EPA, DSSTox, MLSMR, MLSCN, NIH Roadmap, qHTS, NCGC"}
{"smiles": "C=CCOC(=O)c1ccccc1N", "Potency": "> 92 µM (inactive)"}
{"smiles": "c1ccc(N=Nc2ccccc2)cc1", "Potency": "47.9 µM (active)"}
{"smiles": "ClC(Cl)=C(c1ccc(Cl)cc1)c1ccc(Cl)cc1", "Potency": "> 92 µM (inactive)"}
{"smiles": "CCCCOCCOP(=O)(OCCOCCCC)OCCOCCCC", "Potency": "> 92 µM (inactive)"}
{"smiles": "CCc1cccc(CC)c1N(COC)C(=O)CCl", "Potency": "54 µM (active)"}
{"smiles": "C1CCC2CCCCC2C1", "note": "(stereo not given)", "Potency": "> 92 µM (inactive)"}
{"smiles": "c1ccc(OP(Oc2ccccc2)Oc2ccccc2)cc1", "Potency": "> 92 µM (inactive)"}
{"smiles": "C=CC(N)=O", "Potency": "> 92 µM (inactive)"}
{"smiles": "C=C(C)C#N", "Potency": "> 92 µM (inactive)"}
{"smiles": "CCCC(=O)Cl", "Potency": "> 92 µM (inactive)"}
{"smiles": "CC(O)CCl", "note": "(stereo not given)", "Potency": "> 92 µM (inactive)"}
{"smiles": "Nc1ccc(Br)cc1", "Potency": "> 92 µM (inactive)"}
{"smiles": "Cc1ccc([N+](=O)[O-])cc1C", "Potency": "> 92 µM (inactive)"}
{"smiles": "O=[N+]([O-])c1cccc2ccccc12", "Potency": "> 92 µM (inactive)"}
{"smiles": "O=C(O)COc1ccc(Cl)cc1Cl", "Potency": "> 92 µM (inactive)"}
{"smiles": "Clc1nc(Cl)nc(Cl)n1", "Potency": "> 92 µM (inactive)"}
{"smiles": "C=CCc1ccc2c(c1)OCO2", "Potency": "> 92 µM (inactive)"}
{"smiles": "Cc1ccc(O)c(C)c1", "Potency": "> 92 µM (inactive)"}
{"smiles": "Cc1ccc2ccccc2c1", "Potency": "> 92 µM (inactive)"}
{"smiles": "CCN(CC)c1ccccc1", "Potency": "> 92 µM (inactive)"}
{"smiles": "CNC(=O)O/N=C/C(C)(C)SC", "Potency": "> 92 µM (inactive)"}
{"smiles": "CCCOC(=O)c1ccccc1C(=O)OCCC", "Potency": "> 92 µM (inactive)"}
{"smiles": "O=C(Cl)/C=C/C(=O)Cl", "Potency": "> 92 µM (inactive)"}
{"smiles": "C[N+](C)(C)Cc1ccccc1", "Potency": "> 92 µM (inactive)"}
{"smiles": "CC(=O)[O-].CC(=O)[O-].O.O.O.[Pb+2]", "Potency": "> 92 µM (inactive)"}
{"smiles": "Clc1nc(Cl)nc(Nc2ccccc2Cl)n1", "Potency": "> 92 µM (inactive)"}
{"smiles": "[O-][Br+2]([O-])O", "Potency": "> 92 µM (inactive)"}
{"smiles": "C=CC(C)=O", "Potency": "> 92 µM (inactive)"}
{"smiles": "CCCSC(=O)Cl", "Potency": "> 92 µM (inactive)"}
{"smiles": "Cc1cccc(C#N)c1", "Potency": "> 92 µM (inactive)"}
{"smiles": "ClC(Cl)=C(Cl)C(Cl)=C(Cl)Cl", "Potency": "> 92 µM (inactive)"}
{"smiles": "CC(Cl)Cl", "Potency": "> 92 µM (inactive)"}
{"smiles": "NC(=S)Nc1ccccc1", "Potency": "> 92 µM (inactive)"}
{"smiles": "Clc1cc(Cl)c(-c2cc(Cl)c(Cl)cc2Cl)cc1Cl", "Potency": "> 92 µM (inactive)"}
{"smiles": "Clc1cccc(C(Cl)(Cl)Cl)n1", "Potency": "> 92 µM (inactive)"}
{"smiles": "CCCCCCCCCc1ccc(O)cc1", "Potency": "> 92 µM (inactive)"}
{"smiles": "CC(C)(OO)c1ccccc1", "Potency": "28.3 µM (active)"}
{"smiles": "CCOP(=S)(OCC)Oc1ccc([N+](=O)[O-])cc1", "Potency": "> 92 µM (inactive)"}
{"smiles": "Cc1ccccc1N", "Potency": "> 92 µM (inactive)"}
{"smiles": "O=C(Cl)C(Cl)(Cl)Cl", "Potency": "> 92 µM (inactive)"}
